# PubChem BioAssay (NCATS)
# Results filed as inconclusive are left out. Entries that show only a call come without a potency. Calls of active or inactive are those of the source. Unless noted, calls come from the whole dose curve; as a rule, active = well fitted curve in the direction sought with a large enough effect; inconclusive = small, poorly fitted or top-dose-only effect, or another doubt; inactive = no such curve, though single readings can be large; an effect the other way counts as inactive or inconclusive. Residues, ends and D or L forms follow the SMILES beside them. *: point of attachment. Cbz = O=C(OCc1ccccc1)*
# Tests used:
# [1] = qHTS Assay for Identification of Small Molecule Agonists for Thrombopoietin (TPO) Signaling Pathway (AID 917); details: TPO signaling pathway reporter cells, agonist qHTS, stimulated with TPO at its EC50; series mostly up to 38.5 µM
# Summary of the method: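 Activators of TPO signaling were sought in murine Ba/F3 cells transfected with the human receptor, using a luciferase gene driven by the Glycoprotein IIb promoter; 24-hr compound exposure at 37 C alongside 26 pM TPO, in IL-3-free medium.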
# [2] = molecular target: Muscarinic acetylcholine receptor M1 (Rattus norvegicus) (UniProt P08482); assay: qHTS Assay for Antagonists of Acetylcholine Muscarinic M1 Receptor: Kinetic Measurement of Intracellular Calcium Response (AID 943); details: M1-expressing cells, kinetic intracellular calcium fluorescence; series mostly up to 35.3 µM; note: nearly all actives have a fitted effect of over 75% in size; note: potency is the fitted concentration of half-maximal effect
# Summary of the method: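 Rat M1-CHO cells, 2000/well, overnight → Fluo-4 no-wash dye with probenecid, 1 h 37C → compound 10 min, room temp → basal read 6 s → carbachol EC80 (100 nM) → 4 min kinetic read; peak/basal.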
# [3] = molecular target: Muscarinic acetylcholine receptor M1 (Rattus norvegicus) (UniProt P08482); assay: qHTS Assay for Antagonists of Acetylcholine Muscarinic M1 Receptor: Measurement of IP-One Response (AID 944); details: CHO-M1 cells, IP-One HTRF, antagonist mode; series mostly up to 46.1 µM; note: nearly all actives have a fitted effect of over 75% in size
# Summary of the method: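 M1-CHO (rat), 2000 cells/well, overnight recovery; cpd 10 min; carbachol EC80 (200 nM), 30 min, HEPES buffer + 50 mM LiCl pH 7.4; IP-One HTRF, Ex 337, Em 620/665 nm.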
# [4] = molecular target: Pyruvate kinase (Leishmania mexicana) (UniProt Q27686); assay: qHTS Validation Assay for Inhibitors of Leishmania Mexicana Pyruvate Kinase (AID 945); details: purified L. mexicana pyruvate kinase, enzyme activity, E451W mutant enzyme; series mostly up to 57.5 µM
# Summary of the method: (§1)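 Pyruvate kinase activity of E451W LmPYK (0.2 nM) was followed as ATP output after 1 h at room temperature with 0.5 mM PEP and 0.1 mM ADP, detected by PKLight luminescence.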
# [5] = molecular target: Pyruvate kinase PKM (Homo sapiens) (UniProt P14618); assay: qHTS Assay for Activators of Human Muscle Pyruvate Kinase (AID 954; active = well fitted curve in the direction sought with a large enough effect, not every such curve was filed as active); details: purified human muscle pyruvate kinase, luciferase-coupled luminescence, 1 h; series mostly up to 57.5 µM
# Summary of the method: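 Human PKM2 activity is measured as ATP generation, detected by luciferase-coupled luminescence. The enzyme (0.1 nM) acts on 0.5 mM PEP and 0.1 mM ADP for 1 h at ambient temperature; data are normalized to uninhibited and full-inhibition wells.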
# [6] = Confirmation and Secondary Assay for Modulators of Hemoglobin Beta Chain Splicing at IVS2 654 locus (AID 910); details: HeLa EGFP-654 splicing reporter, GFP fluorescence, 48 h; series mostly up to 46.1 µM;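 note: HeLa cells stably carrying EGFP split by mutant beta-globin IVS2-654 intron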
# Summary of the method: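 HeLa cells stably expressing EGFP interrupted by β-globin IVS2-654 intron, seeded overnight in Opti-MEM/2% FCS, then treated 2 days at 37 °C. Restored splicing read as total peak GFP intensity per well by laser scanning cytometry (488 nm excitation, 500–520 nm emission); 500 nM antisense PNA as control.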
# [7] = Confirmation and Secondary Assay for Modulators of Hemoglobin Beta Chain Splicing at IVS2 705 locus (AID 930); details: HeLa EGFP-705 splicing reporter, GFP fluorescence, 48 h; series mostly up to 46.1 µM;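 note: HeLa cells stably expressing the EGFP-705 splicing reporter; GFP fluorescence per well restored by corrected splicing of the IVS2-705 intron in EGFP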
# Summary of the method: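 Assay measures total GFP intensity per well in HeLa EGFP-705 cells after 2 days with compound; mis-splicing normally truncates EGFP, so fluorescence indicates corrected splicing.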
# [8] = qHTS Assay for Identification of Small Molecule Agonists for Hypoxia Response Element Signaling Pathway (AID 914; active = well fitted activation curve with a large enough effect in the signal ratio, with a control signal flat, not every such curve was filed as active; the % refers to the signal ratio); details: ME-180 (cervical carcinoma) HRE-bla reporter, beta-lactamase ratio, CoCl2, 17 h; activation: stronger effect = higher value
# Summary of the method: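 Compounds in a titration series were added to ME-180 reporter cells alongside an EC50 level of CoCl2. After 17 hours, beta-lactamase activity was read as the 460nm/530nm emission ratio of CCF4, giving AC50 values.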
# [9] = molecular target: Pyruvate kinase (Leishmania mexicana) (UniProt Q27686); assay: qHTS Validation Assay for Activators of Leishmania Mexicana Pyruvate Kinase (AID 959); details: purified L. mexicana pyruvate kinase, enzyme activity; series mostly up to 57.5 µM
# Summary of the method: as §1
# [10] = qHTS Assay for Identification of Small Molecule Antagonists for Thrombopoietin (TPO) Signaling Pathway (AID 918); details: TPO-dependent cell signaling reporter, antagonist mode; note: potency is the fitted concentration of half-maximal effect; nearly all actives have a fitted effect of over 60% in size
# Summary of the method: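 Ba/F3 (murine, hTPO-R, GPIIb-luc reporter); overnight IL-3 withdrawal; cpd + TPO 26 pM final (EC50); 24 h 37 C/5% CO2; Steadylite luminescence after 10 min RT.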
# Sequence of Muscarinic acetylcholine receptor M1 (Rattus norvegicus) (P08482 whole entry, looked up): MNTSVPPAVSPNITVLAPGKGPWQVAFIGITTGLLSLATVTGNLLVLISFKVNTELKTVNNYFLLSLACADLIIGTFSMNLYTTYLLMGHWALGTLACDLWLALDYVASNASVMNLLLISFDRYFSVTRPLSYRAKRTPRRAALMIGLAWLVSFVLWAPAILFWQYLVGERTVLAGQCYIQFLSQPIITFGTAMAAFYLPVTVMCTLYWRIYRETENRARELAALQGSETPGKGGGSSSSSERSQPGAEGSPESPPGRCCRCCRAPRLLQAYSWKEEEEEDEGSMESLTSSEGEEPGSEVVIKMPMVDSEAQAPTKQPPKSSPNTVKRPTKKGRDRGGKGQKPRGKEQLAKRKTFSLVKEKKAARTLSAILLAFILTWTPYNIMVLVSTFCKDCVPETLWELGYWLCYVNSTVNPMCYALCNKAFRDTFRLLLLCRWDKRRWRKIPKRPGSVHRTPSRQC
# Sequence of Pyruvate kinase PKM (Homo sapiens) (P14618 whole entry, looked up): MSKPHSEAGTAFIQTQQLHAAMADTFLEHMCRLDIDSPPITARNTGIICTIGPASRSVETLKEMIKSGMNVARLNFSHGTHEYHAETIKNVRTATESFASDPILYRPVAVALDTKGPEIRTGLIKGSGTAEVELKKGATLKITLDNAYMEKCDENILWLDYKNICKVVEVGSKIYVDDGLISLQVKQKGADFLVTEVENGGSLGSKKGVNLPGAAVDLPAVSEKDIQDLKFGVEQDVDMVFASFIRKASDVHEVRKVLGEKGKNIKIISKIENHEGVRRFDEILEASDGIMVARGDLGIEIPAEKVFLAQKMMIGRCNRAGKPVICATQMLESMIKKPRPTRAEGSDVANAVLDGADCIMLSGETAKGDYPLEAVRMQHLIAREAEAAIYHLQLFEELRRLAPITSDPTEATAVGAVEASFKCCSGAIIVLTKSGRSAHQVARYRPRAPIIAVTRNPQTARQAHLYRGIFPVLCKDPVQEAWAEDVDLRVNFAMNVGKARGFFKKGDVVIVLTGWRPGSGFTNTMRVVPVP
# Sequence of Pyruvate kinase (Leishmania mexicana) (Q27686 2-499 E452W): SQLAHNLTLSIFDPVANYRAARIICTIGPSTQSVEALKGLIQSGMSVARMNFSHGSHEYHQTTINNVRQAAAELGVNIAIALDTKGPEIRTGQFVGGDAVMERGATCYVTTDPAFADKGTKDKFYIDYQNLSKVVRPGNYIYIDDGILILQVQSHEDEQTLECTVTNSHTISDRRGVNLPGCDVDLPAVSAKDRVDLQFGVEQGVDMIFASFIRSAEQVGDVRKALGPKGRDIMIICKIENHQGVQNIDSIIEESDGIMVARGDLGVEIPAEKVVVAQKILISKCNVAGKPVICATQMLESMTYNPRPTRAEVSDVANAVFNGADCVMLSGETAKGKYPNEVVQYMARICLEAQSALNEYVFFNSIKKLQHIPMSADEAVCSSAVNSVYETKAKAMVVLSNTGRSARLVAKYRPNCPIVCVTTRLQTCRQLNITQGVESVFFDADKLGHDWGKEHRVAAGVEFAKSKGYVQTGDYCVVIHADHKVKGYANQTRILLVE
compound,measurement,setting,value
Cc1ccc([N+](=O)[O-])cc1S(=O)(=O)N(C)C,Potency,[1],inactive
same,Potency,[2],inactive
same,Potency,[3],inactive
same,Potency,[4],inactive
same,outcome,[5],inactive
CC(C)[C@H](NC(=O)OCc1ccccc1)C(=O)N[C@H](C=O)Cc1ccccc1 (Cbz-Val-Phe-aldehyde),Potency,[1],inactive
same,Potency,[2],inactive
same,Potency,[4],inactive
same,outcome,[5],inactive
O=c1[nH]c2cc(Cl)ccc2c(O)c1-c1ccc(Oc2ccccc2)cc1,Potency,[1],inactive
same,Potency,[3],inactive
same,Potency,[4],inactive
same,outcome,[5],inactive
CCCc1c(OCCCOc2ccc(OCC(=O)O)cc2)ccc(C(C)=O)c1O,Potency,[1],inactive
same,Potency,[3],inactive
same,Potency,[4],inactive
same,outcome,[5],inactive
CC1=C(/C=C/C(C)=C/C=C/C(C)=C\C(=O)O)C(C)(C)CCC1,Potency,[6],inactive
same,outcome,[7],inactive
O=C(OCCN1CCOCC1)C1(c2ccccc2)CCCCC1,Potency,[1],inactive
same,Potency,[2],2 µM (active)
same,Potency,[4],inactive
same,outcome,[5],inactive
CCCCCCC/C=C\CCCCCCCCC(=O)O,activation,[8],-14% (inactive)
same,Potency,[1],inactive
same,Potency,[2],inactive
same,Potency,[3],inactive
same,Potency,[4],inactive
same,outcome,[5],inactive
CCCCCCCCCCC/C=C\C(C)(C)/C=C\CCCC(=O)O,Potency,[1],inactive
same,Potency,[2],inactive
same,Potency,[3],inactive
same,Potency,[4],inactive
same,outcome,[5],inactive
COc1ccc(C(=O)NCc2cccnc2)cc1C(=O)NCc1cccnc1,Potency,[1],inactive
same,Potency,[2],inactive
same,Potency,[3],inactive
same,Potency,[4],inactive
same,outcome,[5],inactive
COc1cc(/C=C(\C#N)C(=O)c2ccc(O)c(O)c2)cc(I)c1O,Potency,[1],inactive
same,Potency,[2],inactive
same,Potency,[4],inactive
same,outcome,[5],inactive
same,Potency,[9],15.8 µM (active)
O=C(O)Cc1c[nH]c2ccc(O)cc12,Potency,[1],inactive
same,Potency,[2],inactive
same,Potency,[3],inactive
same,Potency,[4],inactive
same,outcome,[5],inactive
NC(=O)CNCCC(c1ccccc1)c1ccccc1,Potency,[1],inactive
same,Potency,[2],inactive
same,Potency,[4],inactive
same,outcome,[5],inactive
CCCn1c(=O)c2[nH]c(-c3ccc(S(=O)(=O)O)cc3)nc2n(CCC)c1=O,Potency,[1],inactive
same,Potency,[2],inactive
same,Potency,[3],inactive
same,Potency,[4],inactive
same,outcome,[5],inactive
N#C/C(=C\c1ccc(O)c(O)c1)C(=O)NCCCNC(=O)/C(C#N)=C/c1ccc(O)c(O)c1,Potency,[1],inactive
same,Potency,[2],inactive
same,outcome,[5],inactive
COc1cc(CNC(=O)CCCCCCC(C)C)ccc1O,Potency,[1],inactive
same,Potency,[2],inactive
same,Potency,[3],inactive
same,Potency,[4],inactive
same,outcome,[5],inactive
O=S(=O)(c1cccc2c(Cl)cccc12)N1CCCNCC1,Potency,[1],inactive
same,Potency,[3],inactive
same,Potency,[4],inactive
same,outcome,[5],inactive
c1ccc(CN2CCC3(CCCc4ccccc43)CC2)cc1,Potency,[1],inactive
same,Potency,[4],inactive
same,outcome,[5],inactive
NC(N)=NC(N)=Nc1cccc(Cl)c1,Potency,[3],inactive
same,Potency,[4],inactive
same,outcome,[5],inactive
N=C(N)c1ccc(N)cc1,Potency,[4],inactive
same,outcome,[5],inactive
COc1ccccc1N1CCN(CCN(C(=O)c2ccc(F)cc2)c2ccccn2)CC1,Potency,[1],inactive
same,Potency,[3],inactive
same,Potency,[4],inactive
same,outcome,[5],inactive
O=c1[nH]c2ccccc2c2ccccc12,Potency,[1],inactive
same,Potency,[4],inactive
same,outcome,[5],inactive
Nc1ncnc2c1c(-c1ccc(Oc3ccccc3)cc1)cn2C1CCCC1,Potency,[3],inactive
same,Potency,[4],inactive
same,outcome,[5],inactive
N=C(N)SCCc1cnc[nH]1,Potency,[10],0.794 µM (active)
same,Potency,[2],inactive
same,Potency,[3],inactive
same,Potency,[4],inactive
same,outcome,[5],inactive
COc1ccccc1N1CCN(CCCCNC(=O)c2ccc3ccccc3c2)CC1,Potency,[4],inactive
same,outcome,[5],inactive
CCCCCCCCCCCCCCC[C@H](O)[C@H](N)CO,Potency,[10],12.6 µM (active)
same,Potency,[2],8.91 µM (active)
same,Potency,[3],inactive
same,Potency,[4],inactive
same,outcome,[5],inactive
c1ccc2c(c1)CC(N1CCN(c3cccc4c3OCCO4)CC1)C2,Potency,[1],inactive
same,Potency,[4],inactive
same,outcome,[5],inactive
S=C(S)N1CCCC1,Potency,[3],inactive
same,Potency,[4],inactive
same,outcome,[5],inactive
Cc1cccc(C(=O)NCN2CCN(c3ccccc3C#N)CC2)c1,Potency,[2],inactive
same,Potency,[4],inactive
same,outcome,[5],inactive
C[C@H](O)C(=O)C1=Nc2c(nc(N)[nH]c2=O)NC1,Potency,[1],inactive
same,Potency,[3],inactive
same,Potency,[4],inactive
same,outcome,[5],inactive
NCCNS(=O)(=O)c1cccc2c(Cl)cccc12,Potency,[2],inactive
same,Potency,[3],inactive
same,Potency,[4],inactive
same,outcome,[5],inactive
COc1cc(CC(=O)O)ccc1O,Potency,[1],inactive
same,Potency,[3],inactive
same,Potency,[4],inactive
same,outcome,[5],inactive
N=C(N)c1ccc(OCCCCCOc2ccc(C(=N)N)cc2)cc1 (tested in a mixture with another compound),outcome,[5],inactive
Nc1ncnc2c1ncn2C1CCCC1,Potency,[2],inactive
same,Potency,[3],inactive
same,Potency,[4],inactive
same,outcome,[5],inactive
Nn1nnc2ccccc21,Potency,[3],inactive
same,Potency,[4],inactive
same,outcome,[5],inactive
COC(=O)[C@H](NC(=O)c1cc(-c2ccccc2)nc2ccccc12)c1ccccc1,Potency,[1],inactive
same,Potency,[3],inactive
same,Potency,[4],inactive
same,outcome,[5],inactive
N#C/C(=C\c1ccc(O)c(O)c1)C(=O)NCCc1ccccc1,Potency,[2],inactive
same,Potency,[4],inactive
same,outcome,[5],inactive
O=C(O)Cc1ccc(O)c(O)c1,Potency,[2],inactive
same,Potency,[4],inactive
same,outcome,[5],inactive
